Screening data (PubChem)
Hits are enriched below; roughly 3.7% of the tested compounds scored in any of these assays.
D3 antag: D3 dopamine receptor (human) antagonism | max response, negative = inhibition, % | D3R cells, DiscoveRx beta-arrestin luminescence, antagonist mode; hits give low values | actives 2.5% (n = 360,000) | P35462; in the data active = max response below about -50%; inconclusive = no clear call, values can overlap the other calls
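Cells plated overnight at 1500 cells/well, then exposed to library compounds with dopamine controls for 90 minutes at 37 degrees C. DiscoveRx reagent added for 30–60 minutes at room temperature; luminescence read, quantitative HTS format.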
RGS4 inh: inhibitors of human regulator of G protein signaling 4 | AID 504845 | Transcreener GDP fluorescence polarization, RGS4-accelerated GTP hydrolysis | actives 0.039% (n = 390,000) | Potency, µM (doses to about 114 µM), most hits filed as inhibitors | P49798; note: nearly all actives have a fitted effect of over 75% in size
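MLSMR compounds (23 nl, pin-transferred) preincubated 10 min at room temperature with a 500nM (2x) first reagent, then RGS4 at 900nM (2x) plus Transcreener GDP mix added; fluorescence polarization (620/688 nm) read before and after 90 min at 30 °C.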
B2AR arrestin: agonists driving beta-arrestin recruitment to human beta2-adrenergic receptor | P07550 | beta-arrestin recruitment to beta2AR, cell-based reporter | Potency, µM (titrated, usually from 46.1 µM), usual class: activators | actives 0.02% (n = 330,000) | AID 492947; note: nearly all actives have a fitted effect of over 65% in size
PTHR1 ag: activates the human parathyroid hormone receptor PTHR1; HEK293 GP2 PTHR1 cells, GloSensor cAMP luminescence, 1 h; Potency, µM (highest dose often 115 µM), usual class: activators; actives 0.075% (n = 410,000); AID 743266; note: nearly all actives have a fitted effect of over 55% in size
Target sequence (Q03431 whole entry, looked up): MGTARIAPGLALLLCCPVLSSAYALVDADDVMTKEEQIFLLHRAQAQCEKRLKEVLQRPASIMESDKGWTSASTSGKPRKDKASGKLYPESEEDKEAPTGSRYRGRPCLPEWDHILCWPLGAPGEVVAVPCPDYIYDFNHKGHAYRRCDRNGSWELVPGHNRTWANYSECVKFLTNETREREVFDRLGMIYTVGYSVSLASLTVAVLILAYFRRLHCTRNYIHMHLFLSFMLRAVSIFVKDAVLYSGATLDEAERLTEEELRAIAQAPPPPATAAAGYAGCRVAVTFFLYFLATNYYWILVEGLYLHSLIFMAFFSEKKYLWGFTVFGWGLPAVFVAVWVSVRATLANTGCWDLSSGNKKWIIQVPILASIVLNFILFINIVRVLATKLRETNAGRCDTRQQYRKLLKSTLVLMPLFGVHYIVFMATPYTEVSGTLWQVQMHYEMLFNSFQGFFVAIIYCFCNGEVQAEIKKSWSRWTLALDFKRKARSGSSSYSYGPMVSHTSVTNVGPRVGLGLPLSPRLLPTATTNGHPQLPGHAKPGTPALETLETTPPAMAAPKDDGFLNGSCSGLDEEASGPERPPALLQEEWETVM
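HEK-293-derived GP2 cells expressing PTHR1 and a GloSensor cAMP reporter, 3,000/well, plated overnight, given luciferin plus IBMX (each 0.5 mM as added) for 1 h at 37 °C, then compound for 1 h at 37 °C. Luminescence was read after 15 min at room temperature.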
BRCA1 expr up: activators of BRCA1 expression | MCF7-BRCA1-FFLuc reporter, luminescence, 48 h; response scale: scaled: vehicle 0%, 10 µM genistein 100% | Potency, µM (highest dose often 46.1 µM), hits mostly activators | actives 1.1% (n = 380,000); note: nearly all actives have a fitted effect of over 80% in size
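MCF7-BRCA1-FFLuc cells, 2000/well in phenol-red-free MEM, attached 2 h then treated 48 h at 37 C. Luciferase luminescence read 15 min after reagent; normalized to genistein maximum activation (10microM) and DMSO, concentration-response fitted.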
DRD3 agonist: activates the human D3 dopamine receptor; P35462; D3R DiscoveRx beta-arrestin cells, luminescence, 90 min; max activation, %; actives 0.58% (n = 410,000); in the data active = max activation above about 30%
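Cells at 1500/well, incubated overnight, then treated with pinned compounds (dopamine as control) for 90 min at 37 degrees C. DiscoveRx reagent added for 30 - 60 minutes at room temperature; luminescence read.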
Hits are given with their value; i = inactive; ? = inconclusive; nt = no result given; [ ] = another dose, or the depositor's remark. Unless noted, calls come from the whole dose curve; as a rule, active = well fitted curve in the direction sought with a large enough effect; inconclusive = small, poorly fitted or top-dose-only effect, or another doubt; inactive = no such curve, though single readings can be large; an effect the other way counts as inactive or inconclusive.

SMILES	D3 antag	RGS4 inh	B2AR arrestin	PTHR1 ag	BRCA1 expr up	DRD3 agonist
CC1(C(=O)NS(=O)(=O)c2ccccc2)CCN1C(=O)Cc1ccc(Cl)cc1Cl (stereo not given)	i	nt	nt	i	i	i
Cc1ccc(NC(=O)N2CCCCCC2)cc1	i	i	i	i	7.94µM	i
COc1ccc(-c2csc(N(C)C(=O)c3ccco3)n2)cc1	i	i	i	i	7.1µM	i
c1ccc(-c2nc(-c3ccccn3)no2)cc1	i	i	i	i	?	i
Cc1[nH]c2ccccc2c1C(=O)C(=O)Nc1ccc2c(c1)OCO2	i	i	i	i	2.5µM	i
COc1cccc(NC(=O)C(C)C)c1	i	i	i	i	i	i
Cc1ccnc(SCC(=O)N2CCc3ccccc32)n1	i	i	i	i	10µM	i
Cc1cccc(-c2noc(CSc3ccccc3)n2)c1	i	i	i	i	3.2µM	i
O=C(Nc1cccc(Oc2ccccc2)c1)c1ccc(-n2cncn2)c2ccoc12	i	nt	nt	i	i	i
CC(COc1ccccc1)NC(C)C(O)c1ccc(O)cc1 (stereo not given)	-87	i	i	i	i	i
Oc1c(Br)cc(Cl)cc1C=Nc1ccccc1Br	-73	i	i	i	i	i
OC(CSc1ccccc1)CN1CCN(c2ccc(Cl)cc2)CC1 (stereo not given)	-85.5	i	nt	i	i	i
CCc1nnc(NC(=O)CSc2nc(-c3ccc(F)cc3)cc(-c3ccccc3)c2C#N)s1	i	i	i	i	i	i
Cc1cc(C)c(S(=O)(=O)N2CCOC23CCN(S(C)(=O)=O)CC3)c(C)c1	i	nt	nt	i	i	i
CCCC(=O)Nc1ccc2c(c1)nc(CN1CCCCC1)n2C	i	i	i	i	i	i
Cc1sc2ncnc(NC3CCN(Cc4ccccc4)CC3)c2c1C	-75	i	i	i	i	i
CCN(C(=O)c1cccs1)c1nc(-c2ccc(OC)cc2)cs1	i	i	i	i	13µM	i
Clc1ccc(-c2cc(COc3ccccc3)on2)cc1	i	i	i	i	10µM	i
CN1CCN(Cc2ccc(-c3ccc(Cl)cc3)o2)CC1	-71.2	i	i	i	i	i
COc1ccc(C2C(C#N)=C3NC(=O)c4c(sc5c4CCCCC5)N3C3=C2C(=O)CC(C)(C)C3)cc1 (stereo not given)	-87.0	i	i	i	i	i
CC1CCCN(CCCNC(=O)c2nn(C)c3c2CS(=O)(=O)c2ccccc2-3)C1 (stereo not given)	i	?	i	i	i	i
Cc1ccc(CNc2nc3cc(-c4ccccc4)sc3c(=O)n2C)c(C)c1	i	nt	nt	i	i	i
CC(=O)c1ccc(OCc2cc(C(=O)N3CC[C@@H]4CCCC[C@H]4C3)no2)cc1	i	i	i	i	3.16µM	i
Cc1ccccc1-c1cc(C(=O)Nc2sc(C(=O)OC(C)C)c(C)c2C#N)c2ccccc2n1	-68.4	?	i	i	i	i
O=C(CCS(=O)(=O)Cc1ccc(Cl)cc1)NCCCN1CCN(c2ccccc2F)CC1	-70	i	i	i	i	i
SMILES	D3 antag	RGS4 inh	B2AR arrestin	PTHR1 ag	BRCA1 expr up	DRD3 agonist
COc1cc(NC(=O)c2ccc(Br)cc2)c(OC)cc1NC(=O)c1ccccc1	i	i	i	i	i	i
CCN1C(=O)CC(N2CCN(c3ccc(C(=O)c4ccccc4)cc3)CC2)C1=O (stereo not given)	i	i	nt	i	11µM	i
c1ccc(N2CCN(c3nnc(Cc4cccnc4)c4ccccc34)CC2)nc1	i	i	i	i	i	42.3
COc1ccc(C2=Nc3ccc(F)cc3NC(c3cccc(C(F)(F)F)c3)=N2)cc1	nt	i	nt	i	nt	i
CC(C)(C)n1nnnc1C(c1ccccc1)N1CCN(c2ccc(C(F)(F)F)cn2)CC1 (stereo not given)	i	nt	nt	i	i	i
Fc1ccccc1N1CCN(Cc2nnc(-c3ccc4c(c3)OCO4)o2)CC1	nt	i	nt	i	nt	i
